Screening results (PubChem BioAssay)
In the library only some 1% were active in any assay of this set; here they are far more common.
Bfl-1 A1 inh: inhibitors of the anti-apoptotic protein A1, read as caspase activation; MEF A1-2A-BIM cells, Caspase-Glo 3/7 luminescence, 3 h; percent of clofoctol response, vehicle zero; caspase activation, % (test concentration not listed); hit rate 0.066% among 330,000; AID 2462;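 active = over half of replicate activation scores above 10%, or exactly half above 10 with the replicate mean above 10; inconclusive = replicate mean below 10 yet half the replicates above 10; inactive = over half of replicates below 10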
GC-B act: GC-B (human) receptor activation; P20594; HEK293-GC-B cells, CNP EC30, cGMP TR-FRET; 0% at EC30 CNP, 100% saturating CNP; activation, % at 10 µM; hit rate 0.11% among 370,000; AID 1920062;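 active = activation at 10 µM reaching about 35% in either raw or pattern-adjusted values, limit read from the data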
HSV replic up: HSV replication enhancement. HSV replication augmentation in cells, fold increase. maximum fold increase. hit rate 0.005% among 220,000; in the data active = maximum fold increase above about 1.5; inconclusive = no clear call, values can overlap the other calls; tested in PC3 cells
Efflux pump inh: blocks antifungal efflux pumps in multiplex yeast assay; S. cerevisiae Candida pump triplex, Nile Red efflux; inhibition, % at 10 µM; hit rate 0.44% among 330,000;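 active = plate passing quality check with inhibition over a set limit, or well fluorescence over plate mean plus 4 SD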;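 also: Nile Red retained in pooled yeast measured as flow cytometry median fluorescence; higher means more Nile Red kept so more efflux inhibition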
GC-A act: GC-A (human) enzyme activation; AID 1671463; activation, % at 10 µM; hit rate 0.14% among 370,000; HEK293 GC-A cells, cGMP TR-FRET, EC30 ANP; 0% at EC30 ANP, 100% saturating ANP; P16066; in the data active = activation above about 40%
Target sequence (P16066 whole entry, looked up): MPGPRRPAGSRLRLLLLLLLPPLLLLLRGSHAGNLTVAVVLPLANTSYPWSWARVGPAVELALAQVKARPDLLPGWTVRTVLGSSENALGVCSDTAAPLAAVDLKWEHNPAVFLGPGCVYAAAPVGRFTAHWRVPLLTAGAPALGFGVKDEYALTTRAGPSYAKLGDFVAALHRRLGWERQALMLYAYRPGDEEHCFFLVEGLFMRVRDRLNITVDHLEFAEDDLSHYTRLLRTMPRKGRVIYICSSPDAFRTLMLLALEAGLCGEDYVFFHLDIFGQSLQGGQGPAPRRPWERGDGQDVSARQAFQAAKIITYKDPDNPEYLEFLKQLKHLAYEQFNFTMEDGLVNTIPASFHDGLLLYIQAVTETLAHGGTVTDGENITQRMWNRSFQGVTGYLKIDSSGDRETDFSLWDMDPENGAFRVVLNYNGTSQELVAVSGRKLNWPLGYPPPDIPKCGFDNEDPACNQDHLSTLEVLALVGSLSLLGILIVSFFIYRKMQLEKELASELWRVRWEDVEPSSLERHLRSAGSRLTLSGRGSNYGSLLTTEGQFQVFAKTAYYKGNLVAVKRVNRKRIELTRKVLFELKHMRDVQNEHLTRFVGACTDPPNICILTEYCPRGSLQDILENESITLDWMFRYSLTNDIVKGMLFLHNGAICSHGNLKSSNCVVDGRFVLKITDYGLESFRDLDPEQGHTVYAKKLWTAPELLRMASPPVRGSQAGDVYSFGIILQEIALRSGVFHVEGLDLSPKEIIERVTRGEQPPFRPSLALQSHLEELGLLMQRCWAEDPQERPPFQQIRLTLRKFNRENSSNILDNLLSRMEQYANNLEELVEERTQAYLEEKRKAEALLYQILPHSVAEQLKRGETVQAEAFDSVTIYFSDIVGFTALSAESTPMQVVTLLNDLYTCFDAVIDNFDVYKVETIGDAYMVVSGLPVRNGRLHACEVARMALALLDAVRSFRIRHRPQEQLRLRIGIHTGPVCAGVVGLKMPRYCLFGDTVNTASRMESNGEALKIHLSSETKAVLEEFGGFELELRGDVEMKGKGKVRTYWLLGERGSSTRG
TAG inh: reduces triacylglycerol accumulation in H9c2 cells; Nile Red lipid (TAG) fluorescence; cells loaded with 200 µM oleic acid; inhibition, % at 12.5 µM; hit rate 0.66% among 230,000;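 active = pattern-corrected inhibition of lipid staining of at least 50% with the nuclear-stain viability signal not falling by more than 50%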
Each line names hits and unclear results; the compound was inactive in the other large screens.

CCc1cccc2c1Sc1ccccc1CC2N1CCNCC1 (centres undefined)	TAG inh 67 (no result: HSV replic up)
CCCCCc1cc(=O)oc2c(C(CCN3CCCC(C)C3)c3ccc4c(c3)OCO4)c(OC)cc(OC)c12 (centres undefined)	TAG inh 78
O=C1[C@@H]2Cc3c([nH]c4ccccc34)C(c3ccccc3)N2C(=O)CN1CCO (some centres undefined)	none (no result: HSV replic up, TAG inh)
CN(CCC(=O)c1ccccc1)CCC(=O)c1ccccc1	GC-A act 63.0 (no result: HSV replic up, TAG inh)
O=C(NCc1ccc2c(c1)OCO2)C1CCN(c2ncccn2)CC1	Bfl-1 A1 inh 5.2 (no result: TAG inh)
COc1ccccc1NC(=O)CSc1nnc(Cc2cccn2C)n1CCc1ccccc1	none (no result: TAG inh)
Cc1ccc(-c2nc3cnccn3c2Nc2ccc3c(c2)OCO3)o1	none
CCOC(=O)[C@@]12CCCC3=C1N(CCC3)C(=O)[C@H]2CC(=O)NCc1cccc(C(F)(F)F)c1	none (no result: Bfl-1 A1 inh, HSV replic up, Efflux pump inh, TAG inh)
CN(C(=O)CSc1nnc(-c2ccccc2)n1C)C1CCS(=O)(=O)C1 (centres undefined)	none
COc1ccccc1N(/N=C1\Sc2ccccc2C1=O)C(C)=O	TAG inh 69.5
CCOc1ccc(C2c3[nH]c4ccccc4c3C[C@H]3C(=O)N(C4CC4)CC(=O)N23)cc1OC (some centres undefined)	none (no result: HSV replic up, TAG inh)
Cc1cc(NC(C)c2ccccc2)n2ncc(-c3ccccc3)c2n1 (centres undefined)	Bfl-1 A1 inh inconclusive, GC-A act 50 (no result: HSV replic up, TAG inh)
CN(C)/C=C/C(=O)/C=C/c1ccc(Cl)cc1	none (no result: TAG inh)
CC(C)(C)C1=CC=C(C(C)(C)C)C(=O)C1=O	Bfl-1 A1 inh 6.4 (no result: GC-B act, GC-A act, TAG inh)
Cc1c(N=C2N=C(NC(=O)c3cccs3)c3ccccc32)c(=O)n(-c2ccccc2)n1C	GC-A act 80 (no result: HSV replic up)
COc1ccc(S(=O)(=O)C(C#N)c2nc3ccccc3nc2N2CCCC(C)C2)cc1 (centres undefined)	HSV replic up 1.6 (no result: TAG inh)
C[C@H]1C(c2ccccc2F)O[C@]2(C[C@H](O)c3ccccc3O2)C[C@@H]1O (some centres undefined)	none (no result: Bfl-1 A1 inh, HSV replic up, Efflux pump inh, TAG inh)
COc1cccc(Cn2c(-c3nonc3N)nc3ccccc32)c1	none
O=C(CSc1nnc(-c2ccncc2)o1)Nc1ccc(F)c(F)c1	Bfl-1 A1 inh 21 (no result: HSV replic up)
CCC1CCCCN1C(=O)n1ncc(C(O)(c2ccccc2)c2ccccc2)n1 (centres undefined)	none (no result: Bfl-1 A1 inh, HSV replic up, Efflux pump inh, TAG inh)
O=C(CN1C(=O)CCC1=O)Nc1nc(-c2cccs2)cs1	none (no result: TAG inh)
CCCCn1cnc2c(c1=O)c1nc3ccccc3nc1n2Cc1ccc2c(c1)OCO2	GC-B act 52, GC-A act 52
Cc1ccc(-c2cc(-c3nnc4sc(Cc5cccs5)nn34)[nH]n2)cc1	none (no result: Bfl-1 A1 inh, HSV replic up, Efflux pump inh, TAG inh)
O=C(Cn1nnc(-c2ccc(F)cc2)n1)OCC(=O)c1ccccc1	GC-A act 49
CC12CCC(=O)N1C(C(=O)Nc1nc(-c3ccc(F)c(F)c3)cs1)CS2 (centres undefined)	GC-A act 43 (no result: HSV replic up)
O=C(Nc1nc2ccc(Cl)cc2s1)c1cccc(N2C(=O)CCC2=O)c1	GC-A act 74 (no result: HSV replic up)
O=C(CSc1nnc2ccccn12)Nc1nsc(-c2ccccc2)n1	none
COc1cc(C#Cc2c(-c3cncn3C)n(C)c3ccc(Br)cc23)cc(OC)c1	none (no result: HSV replic up)
N#CCCn1cc(/C=N/NC(N)=S)c(-c2ccc(Br)cc2)n1	GC-B act 55
Cc1ccc(Nc2c(-c3ccc(C)o3)nc3cnccn23)cc1	GC-B act 40
CN(C)CCCNC(=O)C[C@@H]1CC[C@@H]2[C@H](COc3ccc(NC(=O)c4cccc(F)c4)cc3C(=O)N2C)O1	none (no result: Bfl-1 A1 inh, HSV replic up, Efflux pump inh, TAG inh)
Cc1[nH]c2c(C)cccc2c1CCNC(=O)c1ccc2c(c1[N+](=O)[O-])C(=O)c1ccccc1C2=O	TAG inh 52
COc1ccc(-n2cc(COC(=O)NCCc3ccccc3)nn2)cc1	none (no result: Bfl-1 A1 inh, HSV replic up, Efflux pump inh, TAG inh)
CCCCN1CCS(=O)(=O)N(Cc2ccc(Cl)cc2)C(C(=O)OC)C1 (centres undefined)	none (no result: Bfl-1 A1 inh, HSV replic up, Efflux pump inh, TAG inh)
COc1cc([C@H]2c3[nH]c4ccccc4c3C[C@H]3C(=O)N4[C@@H](c5cc(OC)c(OC)c(OC)c5)c5[nH]c6ccccc6c5C[C@H]4C(=O)N23)cc(OC)c1OC	TAG inh 50 (no result: GC-B act, GC-A act)
CSC(=S)NN=C(C)c1cccc(C)n1	TAG inh 55 (no result: Bfl-1 A1 inh, HSV replic up, Efflux pump inh)
CCN(CC)CCNc1ccc(C)c2sc3ccc(O)cc3c(=O)c12	TAG inh 59 (no result: Bfl-1 A1 inh, HSV replic up, Efflux pump inh)
O=C(CCN1CCCC1)c1cccs1	GC-A act 50.4 (no result: TAG inh)
CCCCCC(=O)NC1CCCCN(Cc2ccccc2C)C1=O (centres undefined)	none (no result: Bfl-1 A1 inh, HSV replic up, Efflux pump inh, TAG inh)
O=C(CCN1CCOCC1)c1ccc(Cl)cc1	GC-A act 58.0
NC1=NS(=O)(=O)Nc2ccccc21	none (no result: Bfl-1 A1 inh, HSV replic up, Efflux pump inh, TAG inh)
CCCCC1CCC(C(=O)N(CC(C)C)c2c(N)n(Cc3ccccc3)c(=O)[nH]c2=O)CC1 (centres undefined)	Bfl-1 A1 inh 29 (no result: HSV replic up, TAG inh)
O=C1NCCN/C1=C\C(=O)c1ccc(Cl)cc1	GC-A act 41
O=C(CSCC(=O)N1CCCCC1)Nc1nc(-c2ccc(Cl)s2)cs1	Bfl-1 A1 inh inconclusive, GC-A act 43
COc1ccc(CC(=O)Nc2sc3c(c2C#N)CC(C)(C)NC3(C)C)cc1OC	GC-B act 37 (no result: HSV replic up)
CC(C)CCN(C(=O)Cc1ccc(Cl)c(Cl)c1)c1c(N)n(Cc2ccccc2)c(=O)[nH]c1=O	Bfl-1 A1 inh 12
Cc1ccc(-c2nc(NC(=O)CSc3nnc(C)s3)ns2)cc1	none (no result: TAG inh)
CC(C)NC(=O)Nc1cccc2c1O[C@H](CN(C)S(=O)(=O)c1ccccc1)[C@@H](C)CN([C@H](C)CO)C2=O	Bfl-1 A1 inh inconclusive (no result: HSV replic up)
Cc1ccc(-c2ccc(/C=N\NC(=O)c3cc4c(ccc5ccccc54)o3)o2)cc1[N+](=O)[O-]	TAG inh 64 (no result: HSV replic up)
CCOC(=O)Cn1c(-c2ccccc2)cc(SC)c(C#N)c1=O	none (no result: HSV replic up, TAG inh)
CCCCCc1cc(=O)oc2c(C(CCN3CCCCC3)c3ccc4c(c3)OCO4)c(OC)cc(OC)c12 (centres undefined)	TAG inh 106
N#CCCn1cc(/C=N/NC(N)=S)c(-c2ccccc2)n1	none
CC(=O)O[C@H]1C(=O)[C@@]2(C)[C@H]([C@H](OC(=O)c3ccccc3)[C@]3(O)C[C@H](OC(=O)[C@H](O)[C@@H](NC(=O)c4ccccc4)c4ccccc4)C(C)=C1C3(C)C)[C@]1(OC(C)=O)CO[C@@H]1C[C@@H]2O	TAG inh 56.0 (no result: HSV replic up)
COC(=O)[C@H](Cc1ccccc1)NP(=O)(OC)[C@@H](C)NC(=O)OCc1ccccc1 (some centres undefined)	none (no result: Bfl-1 A1 inh, HSV replic up, Efflux pump inh, TAG inh)
CCOC(=O)c1c(SCCN2CCCC2)n(-c2ccccc2)c(=S)n(-c2ccccc2)c1=O	TAG inh 81.9 (no result: Bfl-1 A1 inh, HSV replic up, Efflux pump inh)
Cc1ccc(C)c(N=Nc2ccc(O)c3ncccc23)c1	TAG inh 108.3
COc1cc(NC(=O)c2ccc(Br)cc2)c(OC)cc1NC(=O)c1ccccc1	none (no result: HSV replic up)
COc1cccc(NC(=O)C2CCCN2C(=O)Nc2cccc3c2OCO3)c1 (centres undefined)	none (no result: Bfl-1 A1 inh, HSV replic up, Efflux pump inh, TAG inh)
C=C1[C@@H]2CC[C@H]3[C@]4(C)[C@@H](O)CC[C@@](C)(C(=O)OC)[C@H]4C[C@H](O)[C@]3(C2)[C@H]1O	none (no result: Bfl-1 A1 inh, HSV replic up, Efflux pump inh, TAG inh)
CC12CCC(=O)N1C(C(=O)Nc1nc(-c3ccc(F)cc3)cs1)CS2 (centres undefined)	GC-A act 46 (no result: HSV replic up)
COc1ccc2nc(NC(=O)c3cccc(N4C(=O)CCC4=O)c3)sc2c1	GC-A act 54 (no result: HSV replic up)
